Screening data deposited in PubChem by Broad Institute.
Compounds with a hit are over-represented: about 6.7% of the library has one in this group of screens.
C diff HTS: C. difficile growth inhibitors, primary screen, HTS | AID 1259249, 2017 | 86,000 tested, 0.25% active | Clostridium difficile clinical isolate growth, OD600, 24 h; active compounds read low | growth activity, negative = inhibition, % at 16 µg/mL (by protocol);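 active means mean growth activity at or below -80% and every replicate also at or below -80%; inconclusive means mean at or below -80% but some replicate above -80%; inactive means mean growth activity above -80%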;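 further: 0% = DMSO wells and -100% = levofloxacin 16 µg/mL wells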
T cruzi growth-1: T. cruzi intracellular proliferation inhibitors, primary screen, cell-based, beta-gal Tulahuen parasites, NIH3T3 host, luminescence | T. cruzi beta-gal in NIH3T3, GalScreen luminescence, 90 h | 77,000 tested, 5.9% active | inhibition, % at 8.34 µM;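 active means mean inhibition above about 93%, with at least 55% of replicates each passing it, limit read from the data, passing the limit was not always enough; inconclusive means only one of those two conditions holds; inactive means neither condition holds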
Pf Dd2 growth: P. falciparum Dd2 growth inhibitors, primary screen, SYBR Green fluorescence, single dose replicates; 72 h; active compounds read low; activity change, % at 10 µM; 94,000 tested, 2.3% active; in the data active means activity change below about -80%; inconclusive means no clear call, values can overlap the other calls
T cruzi growth-2: T. cruzi intracellular proliferation inhibitors, confirmation, cell-based, NIH3T3 host, beta-gal parasite, luminescence, cherry-pick; shares compounds with T cruzi growth-1; T. cruzi beta-gal in NIH3T3, GalScreen luminescence, 90 h; inhibition, % at 8.35 µM; 5,600 tested, 72% active;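 active means mean replicate inhibition above about 95% and at least 55% of replicates individually reaching it, limit read from the data; inconclusive means only one of the two criteria is met; inactive means neither criterion is met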
T cruzi growth-3: inhibitors of intracellular T. cruzi replication, confirmation, NIH3T3 host cells, beta-gal parasites, cherry-pick, set 2; shares compounds with T cruzi growth-1; T. cruzi beta-gal in NIH3T3, GalScreen luminescence, 90 h; inhibition, % at 2.09 µM; 5,600 tested, 21% active;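 active means mean inhibition above about 95%, with at least 55% of replicates also reaching it, limit read from the data; inconclusive means meets just one of the two conditions; inactive means meets neither condition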;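 further: plate controls were neutral control median for no effect and positive control median for full effect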
NIH3T3 tox: cytotoxicity in mouse NIH/3T3 fibroblasts, confirmation, cytotoxicity control for T. cruzi proliferation inhibitor project, cell-based, cherry-pick, single point; shares compounds with T cruzi growth-1; NIH/3T3 viability, CellTiter-Glo ATP luminescence, 90 h; cytotoxicity (signal decrease), % at 8.35 µM; 5,600 tested, 14% active; AID 651742, 2012;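 active means mean signal decrease across replicates above about 35% based on untreated-well scatter, with enough replicates individually passing, limit read from the data; inconclusive means no rule stated though some were filed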;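 further: 0% = median of neutral control wells and 100% = median of positive control wells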
3T3 cytotox 2: NIH/3T3 fibroblast cytotoxicity, confirmation, cytotoxicity control, cell-based, cherry-pick, single point, set 2; shares compounds with T cruzi growth-1; inhibition, % at 24.9 µM; NIH/3T3 viability, CellTiter-Glo ATP luminescence, 90 h; 5,600 tested, 56% active;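 active means mean loss of cell viability signal at or above a set limit, and enough replicates individually reaching it; inconclusive means meets only the mean limit or only the replicate share; inactive means meets neither condition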;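 further: 0% = median of neutral control wells and 100% = median of positive control wells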
Active calls of the source: *; ? = inconclusive; · = no result given.

SMILES	C diff HTS	T cruzi growth-1	Pf Dd2 growth	T cruzi growth-2	T cruzi growth-3	NIH3T3 tox	3T3 cytotox 2
C[C@@H]1CN([C@@H](C)CO)S(=O)(=O)c2ccc(C3=CCCCC3)cc2O[C@@H]1CN(C)C(=O)Cc1ccncc1	-1.8	96.6*	-68.1	89.0	58.8	18.5	31.6*
CC(C)NC(=O)N1[C@@H](C#N)[C@H](c2ccc(C#CC3CCCC3)cc2)[C@@H]1CO	1.0	99.6*	-18.4	105.5*	49.9	-0.5	51.8*
C[C@@H](O)C#Cc1ccc([C@@H]2[C@@H](CO)N3CCCCN(S(=O)(=O)c4ccccc4)C[C@@H]23)cc1	-10.1	116.5*	-5.6	41.4	9.3	9.7	25.5*
C[C@@H]1CN([C@H](C)CO)C(=O)c2cccc(NC(=O)CCCCCC(=O)Nc3ccccc3N)c2O[C@H]1CN(C)C(=O)Nc1cccc2ccccc12	-0.8	·	-73.0	·	·	·	·
O=S(=O)(N[C@@H]1CC[C@@H](CCn2cc(C3CC3)nn2)O[C@H]1CO)c1ccc(F)cc1	·	-7.2	9.6	·	·	·	·
CCc1cnc(N2[C@H](C#N)[C@@H](c3ccc(C#CCC4CCCC4)cc3)[C@@H]2CO)s1	·	?	6.2	96.4*	106.4*	-15.5	103.9*
COc1ccc(C#Cc2ccc([C@H]3[C@H](CO)N4CCCCN(C(=O)Nc5ccccc5)C[C@@H]34)cc2)cc1	1.6	71.6	-51.8	·	·	·	·
CCN1[C@@H]2Cn3c(ccc(/C=C/c4ccccc4)c3=O)[C@H]1[C@@H](C(=O)N1CCOCC1)[C@@H]2CO	5.1	26.0	-33.1	·	·	·	·
C[C@@H]1CN([C@@H](C)CO)S(=O)(=O)c2ccc(/C=C/c3ccccc3)cc2O[C@@H]1CN(C)C(=O)Nc1ccc(F)cc1	-1.6	122.6*	-89.1*	101.7*	103.7*	31.5	47.5*
C[C@@H]1CCCCO[C@H](CN(C)C(=O)Nc2cccc3ccccc23)[C@H](C)CN([C@H](C)CO)C(=O)c2cc(N(C)C)ccc2O1	2.5	99.0*	-53.2	96.5*	22.5	10.9	12.8
Cc1noc(C)c1S(=O)(=O)Nc1ccc2c(c1)C(=O)N([C@H](C)CO)C[C@@H](C)[C@@H](CN(C)C)OCCCC[C@@H](C)O2	-2.5	1.2	5.6	·	·	·	·
C[C@H](CO)N1C[C@H](C)[C@H](CN(C)Cc2ccc(Oc3ccccc3)cc2)Oc2ccc(NC(=O)Nc3ccc4c(c3)OCO4)cc2C1=O	18.2	110.3*	-2.6	102.3*	6.9	-6.9	32.0*
CCCNC(=O)N1[C@H](CNC(=O)CC)[C@H](c2ccc(C3=CCCC3)cc2)[C@@H]1CO	-6.5	27.9	-3.2	·	·	·	·
Cc1noc(C)c1S(=O)(=O)Nc1ccc2c(c1)CC(=O)N([C@H](C)CO)C[C@H](C)[C@H](CN(C)S(=O)(=O)c1ccc(Cl)cc1)O2	16.7	11.9	-55.1	·	·	·	·
C[C@H](CO)N1C[C@H](C)[C@H](CN(C)C(=O)Nc2ccccc2F)Oc2cc(-c3cccc(C#N)c3)ccc2S1(=O)=O	2.1	90.2	-68.3	·	·	·	·
CC(C)NC(=O)N1CCCCN2[C@@H](CO)[C@H](c3ccc(C#CC4CC4)cc3)[C@@H]2C1	-2.5	?	14.3	94.4	35.8	-10.7	22.3
C[C@H]1CN([C@@H](C)CO)C(=O)c2cc(NS(=O)(=O)c3ccc(F)cc3)ccc2O[C@@H]1CN(C)C(=O)NC1CCCCC1	0.9	-9.5	1.0	·	·	·	·
CCC(=O)N(C)C[C@@H]1Oc2cc(C#Cc3ccccc3)ccc2S(=O)(=O)N([C@H](C)CO)C[C@@H]1C	-6.9	·	-72.0	·	·	·	·
CNC[C@@H]1OCCCC[C@H](C)Oc2ccc(NC(=O)c3ccncc3)cc2C(=O)N([C@H](C)CO)C[C@@H]1C	-1.3	42.6	·	·	·	·	·
N#C[C@H]1[C@H](c2ccc(-c3ccccc3)cc2)[C@H](CO)N1C(=O)Cc1ccncc1	3.5	102.2*	-80.0	109.8*	40.1	-4.4	?
COc1ccc2c3c(n(C)c2c1)[C@@H](CO)N(C(=O)C1CCC1)CC31CCN(C)CC1	2.6	·	0.6	·	·	·	·
C[C@@H]1CN([C@H](C)CO)C(=O)c2cc(C#CCc3ccccc3)cnc2O[C@@H]1CN(C)Cc1ccccc1	4.1	·	-63.4	·	·	·	·
C[C@@H]1CN([C@H](C)CO)C(=O)CCCn2cc(nn2)CO[C@@H]1CN(C)C(=O)C1CCCCC1	2.4	10.8	-5.3	·	·	·	·
C[C@@H]1CCCCO[C@H](CN(C)C(=O)Nc2cccc3ccccc23)[C@@H](C)CN([C@@H](C)CO)C(=O)c2cc(NC(=O)c3ccccc3)ccc2O1	4.1	?	-81.6*	107.2*	83.6	26.0	36.2*
C[C@H](CO)N1C[C@H](C)[C@@H](CN(C)C(=O)c2ccccc2)OCCCC[C@H](C)Oc2ccc(NS(=O)(=O)c3ccc(Cl)cc3)cc2C1=O	-3.8	54.6	8.6	·	·	·	·
SMILES	C diff HTS	T cruzi growth-1	Pf Dd2 growth	T cruzi growth-2	T cruzi growth-3	NIH3T3 tox	3T3 cytotox 2
CNC(=O)C[C@H]1CC[C@@H]2[C@H](COc3ccc(NC(=O)Nc4ccc(Cl)cc4)cc3C(=O)N2C)O1	3.2	24.3	-6.8	·	·	·	·
C[C@@H]1CN([C@H](C)CO)S(=O)(=O)c2ccc(C3=CCCCC3)cc2O[C@@H]1CN(C)C(=O)Cc1ccncc1	-1.1	94.4	-68.5	·	·	·	·
C[C@@H]1CN([C@@H](C)CO)S(=O)(=O)c2ccc(-c3ccc(F)cc3)cc2O[C@H]1CN(C)C(=O)Nc1ccc(F)cc1	·	?	-20.4	93.1	6.7	23.9	55.7*
CO[C@H]1CN(C)C(=O)c2ccc(NC(C)=O)cc2OC[C@H](C)NC[C@@H]1C	-2.0	-23.0	43.1	·	·	·	·
CO[C@H]1CN(C)C(=O)c2ccc(NC(=O)c3ccc(F)cc3)cc2OC[C@H](C)N(C(=O)CN(C)C)C[C@H]1C	·	23.2	·	·	·	·	·
C[C@H]1CN([C@@H](C)CO)S(=O)(=O)c2ccc(-c3ccc(F)cc3)cc2O[C@H]1CN(C)C(=O)Nc1ccc(F)cc1	·	120.3*	-24.5	100.9*	80.9	62.1*	76.3*
C[C@H]1CN([C@@H](C)CO)C(=O)Cc2cc(NC(=O)Cc3cn(C)c4ccccc34)ccc2O[C@@H]1CN(C)C(=O)Nc1ccccc1	3.7	6.4	-32.7	·	·	·	·
